# Data published in PubChem BioAssay.
# A number with no mark means an inactive call. The rule behind the calls is not given here.
# Molecular target: Pantothenate synthetase (Mycobacterium tuberculosis (strain ATCC 25618 / H37Rv)) (UniProt P9WIL5)
# Assay: Coupled enzyme confirmation of inhibitors against recombinant Mtb PanC (AID 375);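 note: 0% = full reaction with vehicle and 100% = no enzyme background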
# Settings: coupled enzyme assay; at 10 µM, active compounds read high
# Chain of Pantothenate synthetase (Mycobacterium tuberculosis (strain ATCC 25618 / H37Rv)) (P9WIL5 whole entry, looked up): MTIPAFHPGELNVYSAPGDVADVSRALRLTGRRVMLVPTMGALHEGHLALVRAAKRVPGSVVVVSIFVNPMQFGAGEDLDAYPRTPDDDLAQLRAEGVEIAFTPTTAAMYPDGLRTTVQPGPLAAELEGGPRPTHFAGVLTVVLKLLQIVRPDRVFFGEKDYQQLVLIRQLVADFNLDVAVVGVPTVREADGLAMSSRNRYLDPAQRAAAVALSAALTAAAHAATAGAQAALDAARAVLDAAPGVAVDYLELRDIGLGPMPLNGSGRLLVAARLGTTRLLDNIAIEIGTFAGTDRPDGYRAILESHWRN
row,Compound,inhibition
1,Cc1nn(-c2ccc(F)cc2)c2sc(C(=O)O)cc12,0%
2,COc1cc(OC)c(OC)cc1CN(C)CCc1ccccn1,3%
3,CCOC(=O)N1CCN(C(=O)COc2ccc(Br)cc2Cl)CC1,0%
4,COC(=O)c1ccc(-c2ccco2)n1Cc1nc(-c2ccc(OC)c(OC)c2)oc1C,2%
5,Cn1c(=O)cc(SCC(=O)NCC2CCCO2)c2ccc(Cl)cc21 (configuration not stated),10%
6,Cc1ccc2c(C)nc(Nc3nc(CSc4nnnn4-c4ccccc4)cc(=O)[nH]3)nc2c1,11%
7,CCc1cccc(NC(=O)CN(C)S(=O)(=O)c2cccc3nsnc23)c1,12%
8,CCOC(=O)c1ccc(NC(=O)CCc2nc(-c3ccc(C)cc3)no2)cc1,0%
9,CCCCn1c(CN2CCN(CCO)CC2)nc2ccccc21,0%
10,COCCn1nnnc1SCC(=O)N1CCCCC1,0%
11,NCc1ccc(S(N)(=O)=O)cc1,2%
12,Cc1ccc(-c2nc3cc(N)ccc3o2)cc1,0%
13,Cc1cc(-c2ccccc2)nnc1NCCN1CCOCC1,0%
14,CN(C)CCCN1c2ccccc2Sc2ccc(C(F)(F)F)cc21,0%
15,CCOC(=O)N1CCC(NC(=O)C2CCCN(C(=O)c3cc4sccc4n3C)C2)CC1 (configuration not stated),0%
16,O=S(=O)(Cc1ccc(Cl)cc1)Nc1ccc2c(c1)OCO2,7%
17,CCn1cc(C(=O)Nc2cc3c(cc2NC(C)=O)OCCO3)c(=O)c2ccc(C)nc21,1%
18,COc1cccc(NC(=O)c2nc3nc(C)cc(C(F)F)n3n2)c1,0%
19,CSc1nc2ccccc2c(=O)n1N,0%
20,O=C(c1ccccc1)N1CCCCC(Sc2nnnn2-c2ccccc2)C1=O (configuration not stated),0%
21,CC(C)(C)C(=O)Oc1cc(N)n(S(=O)(=O)c2ccccc2)n1,0%
22,O=c1c(-c2ccc(F)cc2)coc2c3c(ccc12)OCCO3,11%
23,CC(=O)CCc1c(C)[nH]c2ccccc2c1=O,1%
24,CCn1c(SCc2nc(-c3cccs3)no2)nnc1-c1c[nH]c2ccccc12,0%
25,O=C(CSc1ncnc2ccccc12)N1CCN(c2ccccc2)CC1,0%
26,O=C1CC(c2cccs2)CC2=C1C(c1ccccc1)n1ncnc1N2 (configuration not stated),3%

row,Compound,inhibition
1,Nc1c(C2=NCCO2)nnn1Cc1ccccc1,0%
2,CCOC(=O)c1ccccc1NC(=O)c1c(O)c2ccccc2n(CC)c1=O,0%
3,CCOC(=O)c1cc2c(=O)n3ccccc3nc2n(Cc2ccccc2)c1=N,0%
4,Cc1cc(C)nc(NC(=O)c2cnc3sccn3c2=O)n1,13%
5,COc1ccccc1N1CC(O)=C(c2nc3ccccc3c(=O)[nH]2)C1=N,13%
6,CCOC(=O)CSc1nnc(Cn2c(=O)sc3ccccc32)n1C,0%
7,CC(C)(C)SCCNC(=O)CN1C(=O)c2ccccc2S1(=O)=O,0%
8,CCOC(=O)C(C(C)=O)c1nc(C)nc2c1nnn2Cc1ccccc1Cl (configuration not stated),0%
9,CC(C)(C)NC(=O)Cn1c(=O)oc2ccc(Cl)cc21,0%
10,Oc1cc(NCc2cccnc2)ccc1-c1nc2ccccc2o1,0%
11,Cc1cccc(C2CC(c3ccccc3)Nc3nc(N)nn32)c1 (configuration not stated),0%
12,CC1=C(C(N)=O)C(c2ccccn2)n2nc(-c3ccccc3Cl)nc2N1 (configuration not stated),5%
13,CCOc1ccc(NC(=O)CSc2nccn2C)cc1,6%
14,COc1ccc(CN(C(=O)CN2C(=O)COc3ccccc32)C2CCCC2)c(OC)c1,0%
15,Cc1ccc(N2CC(C(=O)Nc3ccc4c(c3)OCO4)CC2=O)cc1 (configuration not stated),6%
16,CCOC(=O)C1CCN(c2c(NCCN3CCN(c4ccccc4)CC3)c(=O)c2=O)CC1,0%
17,CC1=C(C(=O)OC2CCCCCC2)C(c2ccc(C)o2)C2=C(CCCC2=O)N1 (configuration not stated),0%
18,C(=C\c1ccccc1)/CSc1nnc(-c2ccccn2)n1Cc1ccco1,5%
19,Clc1ccc(OCc2nc(-c3ccccn3)no2)c(Br)c1,0%
20,CC1CCN(C(=O)CSc2nnc(-c3ccc(S(=O)(=O)N4CCOCC4)cc3)n2C)CC1,4%
21,N#CCCN(C(=O)Nc1ccc(Cl)cc1)c1ccccc1,1%
22,CC(NC(=O)c1ccco1)c1ccc2c(c1)OCCO2 (configuration not stated),0%
23,COC(=O)c1ccc(NC(=O)C2C3CCC(C3)C2C(=O)O)cc1 (configuration not stated),0%
24,Cc1ccc(N(CC2=NCCN2)c2cccc(O)c2)cc1,1%
25,CCOC(=O)c1ccc(NC(=O)COc2ccc(-n3cnnn3)cc2)cc1,0%
26,CCOC(=O)C1CCN(c2cc(C)nc3cc(-c4cccc(F)c4)nn23)CC1,3%

row,Compound,inhibition
1,COc1ccc(S(=O)(=O)NC2CCCCC2)c(C)c1C,4%
2,c1coc(-c2nnc(NC3=NCCC3)o2)c1,0%
3,COc1cc(C(Nc2ccc3c(c2)OCO3)C(=O)NC2CCCCC2)cc(OC)c1OC (configuration not stated),2%
4,Cn1c(CN2CCOCC2)nnc1SCC(=O)NCCc1ccccc1,0%
5,CN1CCCc2cc(C#N)c(=O)[nH]c21,5%
6,O=C(c1ccc(Br)o1)N(c1ccc(Br)cc1)C1C=CS(=O)(=O)C1 (configuration not stated),0%
7,C#CCN(C)Cc1ccccc1,3%
8,COc1cc(SC)ccc1C(=O)Nc1ccon1,0%
9,COC(=O)C1=C(N)Oc2cc(C)n(Cc3ccncc3)c(=O)c2C1c1cccnc1 (configuration not stated),0%
10,CCc1nnc(SCc2cn3c(C)cc(C)nc3n2)n1N,0%
11,COC(=O)c1cccc(S(=O)(=O)N2CCC(C)CC2)c1,3%
12,O=C(CSc1nnc(-c2c[nH]c3ccccc23)o1)N(Cc1ccccc1)c1ccc(F)cc1,0%
13,Cc1ccc(Cn2c(C)nc3c(c2=O)c2nc4ccccc4nc2n3Cc2ccco2)cc1,0%
14,Cc1ccc(C(=O)CSc2n[nH]c(-c3ccco3)n2)cc1C,1%
15,CCS(=O)(=O)N1CCCC(C(=O)NCc2ccccc2Cl)C1 (configuration not stated),2%
16,CCCC(=O)OCCn1c(Br)nc2c1c(=O)[nH]c(=O)n2C,7%
17,Cc1cccc(N2CCN(C(=O)C3CCCN(S(=O)(=O)c4c(C)noc4C)C3)CC2)c1C (configuration not stated),0%
18,COC(=O)c1ccccc1NC(=O)CC(NCc1ccccc1)C(=O)O (configuration not stated),0%
19,O=C(Nc1ccccc1)N(CCCN1CCOCC1)Cc1cc2cc3c(cc2[nH]c1=O)OCCO3,0%
20,COc1ccccc1-c1nnc(SCc2ccccn2)n1C,0%
21,COCCNC(=O)C(c1cccs1)N(C(=O)Cn1nnc2ccccc21)c1ccccc1 (configuration not stated),6%
22,c1cc(-c2nc3ccccc3o2)nc(-c2nc3ccccc3o2)c1,0%
23,CCN(CC)CCNC(=O)CCn1c(=S)[nH]c2cc3c(cc2c1=O)OCO3,0%
24,O=C(CN1CCN(Cc2ccc(F)cc2Cl)C1=O)NCCCN1CCOCC1,0%
25,Cc1ccc(S(=O)(=O)N2CCCC(C(=O)NC3=NCCS3)C2)cc1 (configuration not stated),12%
26,O=S1(=O)CC(N2CCCCC2)C(N2CCCCC2)C1 (configuration not stated),6%

row,Compound,inhibition
1,Cc1ccc2c(c1C)NC(C)CC2C (configuration not stated),0%
2,Cc1nnc(N(Cc2ccco2)C(=O)c2cccc(C#N)c2)s1,2%
3,Cc1ccc(C)c(NC(=O)CSc2nnc(-c3ccccc3)o2)c1,5%
4,C#CC(CO)N(CCN(Cc1ccccc1)C(C#C)CO)Cc1ccccc1 (configuration not stated),9%
5,CCCNC(=O)c1ccccc1NC(=O)CN(c1ccccc1OCC)S(C)(=O)=O,0%
6,COc1ccc(CC(=O)Nc2c3c(nn2-c2cccc(Cl)c2)CS(=O)C3)cc1 (configuration not stated),7%
7,CCOC(=O)c1[nH]nc(N)c1NC(=O)c1ccc(Cl)cc1Cl,0%
8,COc1cc2c(OC)cccc2cc1C(=O)O,0%
9,CCCn1c(SCC(=O)Nc2nnc(-c3ccccc3)s2)nnc1-c1ccccn1,0%
10,CC(=Nc1cccc(O)c1)c1sc2ccccc2c1O,0%
11,Cc1cc(NC(=O)c2ccccc2)ncc1NC(=O)c1ccco1,0%
12,CC1Cc2ccccc2N1NC(=O)c1ccc(Cl)c(S(N)(=O)=O)c1 (configuration not stated),0%
13,COc1ccc(NC(=O)CN(c2ccc(C)cc2)S(C)(=O)=O)c(OC)c1,4%
14,COc1ccccc1Nc1ccc(C(=O)NC2CCCCC2)cn1,0%
15,Cc1ccccc1-n1nc(C)c2cc(C(=O)NCc3cccnc3)sc21,0%
16,Cc1cc(NCC2CCCO2)n2c(nc3ccccc32)c1C#N (configuration not stated),1%
17,CC(O)CN1C(=O)C(CC(=O)Nc2ccc(Cl)cc2)SC1=Nc1ccccc1 (configuration not stated),0%
18,Cc1ccnc(NC(=O)CCC(=O)N(CC(=O)NC(C)(C)C)C2CCCC2)c1,0%
19,Cc1cc(C(C)(C)C)c(O)c(C)c1CC1=NCCN1,0%
20,COc1ccc(Cn2c(N)c(C#N)c3nc4ccccc4nc32)cc1OC,1%
21,CCOC(=O)Cc1cc(=O)n2[nH]c(C)c(-c3ccc(OC)cc3)c2n1,6%
22,Cc1cc(C)c(C#N)c(SCC(=O)Nc2ccc(S(=O)(=O)Nc3onc(C)c3C)cc2)n1,0%
23,CN(C)[C@@H]1C(=O)C(C(N)=O)=C(O)[C@@]2(O)C(=O)C3=C(O)c4c(O)ccc(Cl)c4[C@@H](O)[C@H]3C[C@@H]12,0%
24,Cc1ccccc1-n1c(=O)cc(N2CCN(C(=O)c3ccco3)CC2)[nH]c1=O,0%
